Shown are actives, neighbours in structure and some others; about 11% of the full set was active somewhere.
HEK293 tox = cytotoxic compounds in HEK 293 cells; HEK 293 viability, ATP luminescence (CellTiter-Glo), 48-72 h; Potency, µM (doses to about 115 µM), without a hit: top-dose activity change, negative = cytotoxicity, most hits filed as inhibitors; 94,000 tested, 6.6% active; also: nearly all actives have a fitted effect of over 60% in size
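HEK 293 cells seeded at 250 cells/well were exposed to compound for 48 or 72 hr at 37 degree Celsius. Viability taken as ATP content by CellTiter-Glo luminescence.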
hNpr1 antagonist = human Npr1 receptor antagonism | HEK293 hNpr1 GloSensor cGMP, ANP-stimulated luminescence | Potency, µM (doses to about 46.3 µM), inactives show at the top dose activity change, negative = inhibition, usual class: inhibitors | 76,000 tested, 1.6% active | AID 1347048; calls by dose curve; also: nearly all actives have a fitted effect of over 60% in size
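HEK293 cells stably expressing human Npr1 and cGMP GloSensor pGS-40F, loaded 2 h with 2% GloSensor reagent, given compound 30 min at room temperature. Luminescence read before and 20 min after 0.1 nM hNppA.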
FLuc inh = Photinus pyralis luciferase inhibition; purified P. pyralis luciferase, luminescence, biochemical; Potency, µM (titrated, usually from 115 µM), usual class: inhibitors; 76,000 tested, 2.5% active; P08659; also: nearly all actives have a fitted effect of over 65% in size
Target sequence (P08659 whole entry, looked up): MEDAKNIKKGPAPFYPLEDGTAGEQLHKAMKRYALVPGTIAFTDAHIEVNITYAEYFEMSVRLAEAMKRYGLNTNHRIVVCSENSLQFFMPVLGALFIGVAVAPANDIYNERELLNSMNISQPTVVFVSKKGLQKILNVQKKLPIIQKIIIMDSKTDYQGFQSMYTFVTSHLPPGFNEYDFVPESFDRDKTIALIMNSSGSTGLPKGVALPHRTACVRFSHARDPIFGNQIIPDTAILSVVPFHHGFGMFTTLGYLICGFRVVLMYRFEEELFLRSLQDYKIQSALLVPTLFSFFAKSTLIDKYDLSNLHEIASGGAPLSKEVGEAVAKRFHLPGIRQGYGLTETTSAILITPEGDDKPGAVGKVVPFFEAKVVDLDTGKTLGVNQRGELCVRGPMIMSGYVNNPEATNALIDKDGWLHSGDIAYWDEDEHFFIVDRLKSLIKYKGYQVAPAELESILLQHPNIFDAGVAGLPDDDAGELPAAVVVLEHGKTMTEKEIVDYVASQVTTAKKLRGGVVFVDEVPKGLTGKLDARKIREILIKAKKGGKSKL
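Cell-free enzyme assay, 10nM P. pyralis luciferase, luciferin and ATP each at 10uM. Inhibition profiled over a 6-point titration, read as luminescence.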
NIH3T3 tox = NIH 3T3 cell cytotoxicity | NIH 3T3 viability, CellTiter-Glo ATP luminescence, 48-72 h | Potency, µM (titrated, usually from 96.7 µM), for inactives: top-dose activity change, negative = cytotoxicity, actives largely listed as inhibitors | 94,000 tested, 4.3% active | AID 1345082; also: nearly all actives have a fitted effect of over 55% in size
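First NIH 3T3 cells are plated at 400 cells/well; next compound is pinned in; then plates incubate 48 or 72 hr at 37 °C; finally CellTiter-Glo is added and luminescence read after 10 min.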
* hit, by the source's call; i = inactive; ? = inconclusive; . = no result given; [ ] = dose if it differs, or a comment. Unless noted, calls follow the shape of the dose curve; as a rule, active = well fitted curve in the direction sought with a large enough effect; inconclusive = small, poorly fitted or top-dose-only effect, or another doubt; inactive = no such curve, though single readings can be large; an effect the other way counts as inactive or inconclusive. % is scaled to controls: 0 for no effect and ±100 for the full control effect; potency is read from the fitted curve at half-maximal effect.

SMILES | HEK293 tox | hNpr1 antagonist | FLuc inh | NIH3T3 tox
Cc1nn(-c2ccc(C(F)(F)F)cc2)c(C)c1[C@@H]1C=C[C@@H](NC(=O)c2cccnc2)C1 | ? | -26.2%[70.6 µM] | ? | 28.2µM*
O=C(c1ccc(F)cc1)N1CCCN(CCn2nc3n(c2=O)CCCC3)CC1 | -4.8% | . | . | 1.1%
Cc1nnc(-c2cc(-c3cnn(C)c3)ccn2)n1Cc1ccccc1 | -15.2%[172 µM] | 6.0%[70.6 µM] | i | 44.7µM*
COc1ccc(Nc2ccnc(N3CCCC(C(=O)NCc4ccccc4)C3)n2)cc1 (stereo unspecified) | 39.8µM* | . | . | 35.5µM*
Cc1nc(C(=O)N2CCCC(c3[nH]ncc3Cc3ccccc3)C2)cs1 (stereo unspecified) | ? | -12.3% | i | ?
CN(C(=O)Nc1ccccc1)C1CCc2nn(CC3CC3)c(=O)n2CC1 (stereo unspecified) | 4.1% | . | . | -5.7%
COc1ccc(-c2ccnc(-c3nnc(C)n3C3CCCCC3)c2)cc1OC | ? | -2.2%[70.6 µM] | i | ?
O=c1c2nc(-c3cccnc3)ccc2ncn1-c1ccc(F)cc1F | 70.8µM* | 0.1%[70.6 µM] | i | ?
CS(=O)(=O)c1ccc(CNC[C@H]2COCc3nc4cc(F)ccc4n32)cc1 | ? | -28.6%[70.6 µM] | i | ?
COc1cccc(NC(=O)CN2C(=O)NC(c3ccc(C)cc3)C3=C2COC3=O)c1 (stereo unspecified) | ? | -10.8% | i | ?
OC(c1ccc2c(c1)CCO2)c1nc(Nc2cccc(C(F)(F)F)c2)n[nH]1 (stereo unspecified) | 70.8µM* | -8.0%[70.6 µM] | i | ?
O=C(c1ccsc1)N1CCC2(CC1)NC(=O)N(Cc1ccccc1)C2=O | -26.1% | -10.0% | i | ?
O=C1Nc2ccc(-c3ccc(Cl)cc3)cc2C(=O)N2CCN(C(=O)C3CCCCC3)C[C@H]12 | 39.8µM* | -20.7% | i | ?
COc1ccccc1OC1(C(=O)O)CCN(C(=O)C2CC23CCC3)CC1 (stereo unspecified) | -11.3% | -0.9% | i | -0.3%
O=C(NCCn1ccn2nc(-c3ccc(F)cc3)cc2c1=O)c1cccc(Cl)c1 | -43.1% | ? | i | -26.5%
O=C(c1ccoc1)N1CCC(Oc2cccc(F)c2)C1 (stereo unspecified) | -16.3% | 8.1% | i | -41.4%
O=C(NCc1cccc(F)c1)C1CCCN(Cc2cccc(-c3cccs3)c2)C1 (stereo unspecified) | ? | . | . | 39.8µM*
COCCCNC(=O)[C@@H]1CCCN1c1nccc(Nc2ccccc2OC)n1 | -3.0% | . | . | -16.0%
COc1ccc(Nc2ccnc(N3CCCC(C(=O)NCc4cccc(F)c4)C3)n2)cc1 (stereo unspecified) | 12.6µM* | . | . | 15.8µM*
Cc1nc2c(c(-c3ccc(O)cc3)n1)CCN(C(=O)c1ccccc1)CC2 | -16.3% | . | . | -22.1%
Cc1noc(C)c1-c1cc2c(cc(C)n2CCN(C)C)c(-c2ccnn2C)n1 | ? | -14.4%[70.6 µM] | i | 44.7µM*
O=C(NCc1ccc(Cl)cc1)c1ccc2nnc(Cc3ccc(Cl)cc3)n2c1 | 44.7µM* | . | . | 31.6µM*
O=C(NCCc1ccc(F)cc1)C1CN(C2CCCCC2)C(=O)N1 (stereo unspecified) | -29.4%[172 µM] | . | . | -17.3%[138 µM]
CNC(=O)Nc1cccn2nc(-c3ccccc3)nc12 | ? | -3.9% | 39.8µM* | ?
COCCNC(=O)c1nc2c(o1)CCN(Cc1ccc(F)c(Cl)c1)CC2 | ? | ? | i | ?
SMILES | HEK293 tox | hNpr1 antagonist | FLuc inh | NIH3T3 tox
CC(C)CN1CCN(c2cc(Cl)ncn2)C(=O)C1 | ? | 18.0%[70.6 µM] | i | -32.9%[138 µM]
CCCN1C(=O)Cc2cc(C(=O)NCc3ccc(C)c(C)c3)ccc21 | ? | -15.4% | i | ?
CC(=O)N1CCC(N2C[C@H](O)C[C@H]2c2nc(-c3cccc(C)c3)no2)CC1 | ? | -7.9%[70.6 µM] | 20µM* | ?
Cc1cc(C)c(CNC(=O)c2nc(-c3ccccc3)cc3c2ccn3C(C)C)c(=O)[nH]1 | ? | -11.3%[70.6 µM] | i | ?
CC(=O)Nc1ccc(S(=O)(=O)N[C@H]2CO[C@H]3[C@@H]2OC[C@@H]3Nc2nccc(-c3cccs3)n2)cc1 | 35.5µM* | ? | i | ?
Cc1ccc(Cn2cc(-c3ccncc3)cc2C(=O)NCc2ccc(N(C)C)cc2)cc1 | 44.7µM* | 0.2% | i | ?

Screening data deposited in PubChem BioAssay by National Center for Advancing Translational Sciences (NCATS).
